Source: PubChem BioAssay
A selection: hits, their analogues and other compounds. The true share with any hit is near 4.9%.
MPTP inh = blocks calcium-induced mitochondrial swelling; isolated mouse mitochondria, Ca2+ swelling absorbance, 30 min; inhibition, % at 10 µM; 1.4% of 360,000 active;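 active means inhibition of 50% or more, scaled per plate between neutral and stimulator controls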;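 further: 0% = DMSO wells given calcium and 100% = 1 mM EGTA wells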
HSP90 inh = inhibitors of HSP90 luciferase refolding in rabbit reticulocyte lysate; luciferase refolding luminescence, 3 h; inhibition, % at 5.6 µM; 0.91% of 290,000 active; AID 1789;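 active means inhibition above the screen-wide mean plus 3 SD, computed separately per campaign, cut at about 16% in these data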;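 further: 0% = DMSO wells and 100% = 60 µM geldanamycin wells; inhibitors lower the luminescence because luciferase stays unfolded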
dFosB act-1 = activators of mouse delta FosB homodimer; purified delta FosB, TAMRA-CDK5 oligo fluorescence polarization; percent of positive-control signal above neutral wells; 0.99% of 340,000 active; activation, % at 25 µM; P13346; AID 493131;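 active means mean activation above about 17%, with every replicate also reaching it, limit read from the data, passing the limit was not always enough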
Target sequence (P13346 whole entry, looked up): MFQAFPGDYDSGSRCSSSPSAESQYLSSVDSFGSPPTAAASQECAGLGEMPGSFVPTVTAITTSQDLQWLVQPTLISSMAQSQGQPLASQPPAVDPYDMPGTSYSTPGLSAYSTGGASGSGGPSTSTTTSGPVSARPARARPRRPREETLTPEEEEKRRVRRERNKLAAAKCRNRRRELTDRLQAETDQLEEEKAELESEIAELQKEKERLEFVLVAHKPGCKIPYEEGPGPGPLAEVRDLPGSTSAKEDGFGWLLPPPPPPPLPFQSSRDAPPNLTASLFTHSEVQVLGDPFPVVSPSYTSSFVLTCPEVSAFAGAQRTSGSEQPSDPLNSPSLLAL
Platelet DG rel = platelet dense granule release activity. AID 1663. 0.22% of 300,000 active. human platelet-rich plasma, SFLLRN dense granule ATP release, luminescence. inhibition, %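 (compounds screened at 7.5 µM in platelet-rich plasma)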;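 active means mean replicate score, as percent of positive control, at or above 50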
HSF1 activator = increases HSF-1 driven luciferase reporter signal; NIH3T3-HGL HSF-1 luciferase reporter, MG132, 8 h; 100% = twice DMSO control signal; activation, % at 9 µM; 1.7% of 300,000 active;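 active means mean replicate activation of at least 50% with a set share of replicates each reaching 50%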;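 further: 0% = median of the neutral control wells and 100% = twice that signal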
HSF1 inhib = HSF1 inhibition. 0.77% of 300,000 active. NIH3T3-HGL HSE-luciferase, MG132-induced, luminescence 8 h; stronger effect = lower value. AID 2098. activity change, negative = inhibition, % at 7.5 µM (by protocol);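 active means more than half of replicate wells show activity change below -50%, luminescence cut by over half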;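 further: luciferase reports HSF-1 transcriptional activity via heat shock element; 0% = median of DMSO wells and -100% = zero luminescence signal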
dFosB act-2 = delta FosB (mouse) homodimer activation; 2,400 tested, under 10 active; purified delta FosB, TAMRA-CDK5 oligo fluorescence polarization; normalised: neutral wells 0, positive control 100; shares compounds with dFosB act-1; activation, % at 24.9 µM; AID 588690;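 active means highest replicate activation at or above 34% and every replicate reaching that threshold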;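 further: higher polarization means more probe DNA bound by delta FosB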
An asterisk follows results filed as active; ! = not confirmed by another sample.

`COc1cc(/C=N\NC(=O)c2ccc(-c3ccccc3)cc2)ccc1OCC(N)=O` gave MPTP inh -0.3, HSP90 inh -5.1, dFosB act-1 66.4*, Platelet DG rel 14.2, HSF1 activator -7.2, HSF1 inhib -7.4 and dFosB act-2 6.4.
CCOc1ccccc1C(=O)NC(C)c1ccc(-n2ccnc2)cc1 (configuration not stated) was read as MPTP inh -1.5, HSP90 inh -1.2, dFosB act-1 -5.8, Platelet DG rel -6.8, HSF1 activator 16.7 and HSF1 inhib 3.1.
COc1cc(/C=N/NC(=O)c2ccccc2O)ccc1OCC(=O)Nc1ccccc1 was read as MPTP inh -1.9, HSP90 inh -6.1, dFosB act-1 27.5*, Platelet DG rel -8.2, HSF1 activator 37.5, HSF1 inhib 5.9 and dFosB act-2 1.6.
`CCCC(=O)Nc1nc(-c2ccc(Cl)s2)cs1` gave MPTP inh -1.5, HSP90 inh -0.9, dFosB act-1 -2.9, Platelet DG rel -0.8, HSF1 activator 13.8 and HSF1 inhib 3.4.
`CCc1noc(C)c1C(=O)N1CCSC1=Nc1cccc(Cl)c1C` gave MPTP inh 1.4, HSP90 inh 6.3, dFosB act-1 -6.1, Platelet DG rel 0.2, HSF1 activator 1.7 and HSF1 inhib 4.7.
Cc1cccc(Nc2nc(N)nc(-c3oc4ccccc4c3C)n2)c1 was read as MPTP inh 2.0, HSP90 inh -3.8, dFosB act-1 78.5*, Platelet DG rel 13.8, HSF1 activator 28.2, HSF1 inhib 18.2 and dFosB act-2 -0.6.
For C=CCN1C(=O)c2cccc3c(N4CCCCC4)ccc(c23)C1=O the results were MPTP inh 1.1, HSP90 inh -5.7, dFosB act-1 -7.2, Platelet DG rel -1.0, HSF1 activator 40.4 and HSF1 inhib 13.4.
`O=C(N/N=C/c1ccncc1)c1cccc(N/N=C/c2ccncc2)c1` gave MPTP inh -0.9, HSP90 inh 11.1, dFosB act-1 -9.5, Platelet DG rel 8.4, HSF1 activator -15.5 and HSF1 inhib -7.3.
For COc1ccc(-c2[nH]ncc2/C=N/NC(=O)c2ccncc2)c(OC)c1 the results were MPTP inh 2.8, HSP90 inh -1.4, dFosB act-1 18.6*, Platelet DG rel -2.9, HSF1 activator -7.5, HSF1 inhib -5.9 and dFosB act-2 -0.2.
O=C(COC(=O)CNC(=O)c1ccccc1F)NCCNC(=O)COC(=O)CNC(=O)c1ccccc1F was read as MPTP inh -3.4, dFosB act-1 2.1, Platelet DG rel 1.4, HSF1 activator -7.7 and HSF1 inhib -1.1.
Screening COc1ccc2cc3[n+](cc2c1OC)CCc1cc2c(cc1-3)OCO2 returned MPTP inh 0.1, HSP90 inh -4.0, dFosB act-1 36.4*!, Platelet DG rel -15.0, HSF1 activator -3.6, HSF1 inhib -8.7 and dFosB act-2 1.9.
Screening Cc1ccc(C(=O)c2oc3ccccc3c2NC(=O)c2cc(-c3ccccc3O)n[nH]2)cc1 returned MPTP inh 7.3, HSP90 inh -1.4, dFosB act-1 30.9*, Platelet DG rel -1.0, HSF1 activator 49.1, HSF1 inhib 22.2 and dFosB act-2 -4.8.
COc1ccc2nc(NC3=NC(C(=O)Nc4ccc(C)cc4)CC(=O)N3)nc(C)c2c1 (configuration not stated) was read as HSP90 inh 2.5, Platelet DG rel -27.5, HSF1 activator 24.9 and HSF1 inhib -1.3.
Screening CCOc1cc(/C=N\NC(=O)Cc2ccccc2)ccc1OCC(=O)Nc1ccc(C)c(C)c1 returned MPTP inh -2.4, HSP90 inh -0.9, dFosB act-1 24.0* and dFosB act-2 3.1.
For O=C(Nc1nccs1)c1ccc2ccccc2n1 the results were MPTP inh -1.5, HSP90 inh 2.7, dFosB act-1 -35.2, Platelet DG rel -1.9, HSF1 activator inconclusive and HSF1 inhib 39.5.
For CC(=O)Nc1ccc(NC(=O)C(=O)NCC(c2ccco2)N2CCc3ccccc3C2)cc1 (configuration not stated) the results were MPTP inh -1.2, dFosB act-1 22.3*, Platelet DG rel 3.7, HSF1 activator -8.3, HSF1 inhib 0.9 and dFosB act-2 2.8.
Screening Cc1ccc2nc(NC(=O)/C=C/c3ccc4c(c3)OCO4)sc2c1 returned MPTP inh 1.2, HSP90 inh 0.1, dFosB act-1 -5.1, Platelet DG rel 9.2, HSF1 activator 21.8 and HSF1 inhib -7.6.
CCOC(=O)c1c(CSC(=N)N)n(-c2ccc(C)cc2)c2cc(Br)c(OC(C)=O)cc12 was read as MPTP inh -0.1, HSP90 inh -6.3, dFosB act-1 36.5*, Platelet DG rel 6.4, HSF1 activator -5.5, HSF1 inhib -19.5 and dFosB act-2 1.9.
COc1cc(/C=N/NC(=O)c2cccc([N+](=O)[O-])c2)ccc1OCc1ccc(C)cc1 was read as MPTP inh 4.1, HSP90 inh -0.9, dFosB act-1 49.6*, Platelet DG rel -2.5, HSF1 activator 68.4*, HSF1 inhib 46.3 and dFosB act-2 4.5.
Screening O=C(CSc1nccn(-c2cccc(F)c2)c1=O)Nc1ccc(Cl)cc1F returned MPTP inh -0.3, HSP90 inh -2.1, dFosB act-1 21.4*, Platelet DG rel -0.7, HSF1 activator 10.8, HSF1 inhib 0.8 and dFosB act-2 0.4.
For Cc1c(C(=O)OCC(=O)N2CC(=O)Nc3ccccc32)oc2ccccc12 the results were MPTP inh 0.4, HSP90 inh 3.0, dFosB act-1 32.6*, Platelet DG rel -1.5, HSF1 activator 11.1, HSF1 inhib -1.8 and dFosB act-2 -7.0.
For COc1ccc([N+](=O)[O-])cc1NCc1ccccc1 the results were MPTP inh 0.4, HSP90 inh -2.4, dFosB act-1 2.7, Platelet DG rel -0.7, HSF1 activator 26.0 and HSF1 inhib 6.9.
For O=C(CSc1nc2[nH]ncc2c(=O)[nH]1)Nc1ccc(OC(F)(F)F)cc1 the results were MPTP inh 0.3, dFosB act-1 19.1*, Platelet DG rel -7.0, HSF1 activator 15.6, HSF1 inhib -3.2 and dFosB act-2 -2.0.
Screening CCOc1ccc(Oc2ccc(NS(=O)(=O)c3cc(C(=O)O)ccc3Cl)cc2)cc1 returned MPTP inh -0.6 and dFosB act-1 -1.6.
For CCOc1cc(C=O)cc(N=Nc2cccc([N+](=O)[O-])c2)c1O the results were MPTP inh 5.6, HSP90 inh -2.3, dFosB act-1 -3.8, HSF1 activator -25.5 and HSF1 inhib -4.3.
`O=C(Nc1ccc(-c2nc3ccccc3[nH]2)cc1)c1cccc(N2C(=O)CCC2=O)c1` gave MPTP inh -0.2, HSP90 inh -5.8, dFosB act-1 35.7*, Platelet DG rel 0.6, HSF1 activator 1.2, HSF1 inhib 1.4 and dFosB act-2 1.9.
For Cc1noc(C)c1S(=O)(=O)N(C)C[C@@H]1OCc2cn(nn2)CCCC(=O)N([C@@H](C)CO)C[C@H]1C the results were MPTP inh -1.6.
